Experimental data reported in PubChem BioAssay (NCI).
The panel holds about 79,000 compounds, 15% with a hit somewhere; the sample as a whole holds those more often. Values without a mark were called inactive. The source made the active and inactive calls. No stated cut-off is given here; in the data, active means growth inhibition above about 70%; inactive means the rest.

Assay: NCI Yeast Anticancer Drug Screen. Data for the rad50 strain (AID 155);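 further: 0% = growth of vehicle-only cultures of the same strain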
Details: S. cerevisiae rad50 strain growth inhibition, stronger effect = higher value
Description: Growth inhibition of yeast strains with defined genetic alterations is measured as a screen for potential anti-cancer activity. Selected strains with alterations in DNA damage repair or cell cycle control were exposed to compounds and growth inhibition was measured relative to vehicle treated controls. The strain used in this assay is rad50

[1] = at 5.0 µM (retest, dose inferred, filed as 0.5)
[2] = at 50.0 µM (retest, dose inferred, filed as 5.0)

Compound | growth inhibition [1] [%] | growth inhibition [2] | growth inhibition (at 50.0 µM)
CCCCC(Oc1cc(C(C)(C)C)c(O)c(C(C)(C)C)c1)C(=O)O (configuration not stated) | 21 | 68% | 99.1% (active)
CC(=O)OC(OC(C)=O)c1ccc2ccc3cccc4ccc1c2c34 | 16 | 89% (active) | 63.4%
C=CCOC(=O)CCC(=O)N(CC)CC | 4 | -10% | -8.95%
CCN(CC)CCNc1ccc(C)c2oc3ccc(O)cc3c(=O)c12 | 39 | 96% (active) | 99% (active)
COC(=O)CSc1nc2[nH]c(SC)c(C(N)=O)c2c(=O)n1-c1ccccc1 | -2 | -4% | 2.35%
CC(C)(N)COB(c1ccccc1)c1ccccc1 | 10 | 99% (active) | 99.7% (active)
CCc1cc2c(c3c1C(=O)CC3)C(C)(C)CCC2 | 1 | 96% (active) | 11%
CCCCC(O)CCCC | 13 | 17% | 4.55%
CNc1ccc([N+](=O)[O-])cc1 | -4 | 13% | 43%
FC(F)(F)c1ccc(Cl)c(NC(=S)SC2CCCCC2)c1 | 5 | 95% (active) | 98.5% (active)
CCCCCCCC[N+](C)(C)Cc1ccc(C[N+](C)(C)CCCCCCCC)cc1 | 1 | 24% | 8.75%
Nc1ccc(-c2cccc(-c3ccccc3)c2)cc1 | -8 | 94% (active) | 98% (active)
COc1cc(CSc2ccc(O)cc2)cc(OC)c1OC | -3 | 34% | 79.1% (active)
COc1ccc(C(=O)Nc2ccc(Cl)cc2)cc1 | -21 | -17% | 3.75%
